# Source: PubChem BioAssay (NCATS)
# Inconclusive results are not listed. Active and inactive are the calls of the source.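 Rule for the calls: active = dose-dependent loss of cell ATP signal giving a full or clear fitted curve, ranked by lower potency value; inconclusive = weak partial curve or response only at the top dose; inactive = no loss of viability signal.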
# Test: Cell Viability - Jurkat (AID 426);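 note: cells exposed to compound for 40 hours at 37 °C before ATP read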
# Conditions: qHTS
# Source text: NIH Chemical Genomics Center [NCGC]
# NIH Molecular Libraries Screening Centers Network [MLSCN]
# National Institutes of Environmental Health Sciences [NIEHS]
# National Toxicology Program [NTP]
# We have developed a 1536-well cell-based assay for quantitative high throughput screening (qHTS) against a number of cell lines to determine in vitro cytotoxicity of small molecules. This particular assay uses the Jurkat cell line (Clone E6-1) which is derived from the human T cell leukemia.
# NCGC Assay Protocol Summary:
# The CellTiter-Glo luminescent cell viability assay (Promega) is a homogeneous method to measure the number of viable cells in culture. The end point readout of this assay is based on quantitation of intracellular ATP, an indicator of metabolic activity, using the luciferase reaction. Luciferase catalyzes the oxidation of beetle Luciferin to oxyluciferin and light in the presence of ATP. The luminescent signal is proportional to amount of ATP present.
# Using the CellTiter-Glo luminescent cell viability assay, the amount of cellular ATP was measured in the Jurkat cell line with complete culture medium following compound treatment for 40 hours. The assay was performed in opaque white Kalypsys 1536-well plates. In the screen, tamoxifen and doxorubicin were used as positive controls. Library compounds were measured for their ability to cause acute toxicity in the cell line, as reflected by a decrease in intracellular ATP levels, in a concentration-dependent manner. […] AC50 values were determined from concentration-response data modeled with the standard Hill equation.
# qHTS protocol for CellTiter Glo Jurkat cellular assay
# [Step] [Parameter] [Value] [Description]
# 1. Reagent; 5 uL; 5000 Jurkat cells/well
# 3. Controls; 23 nL; Tamoxifen 0.34 uM to 100 uM & Doxorubicin 0.02 nM to 100 uM
# 4. Time; 40 hr; 37 °C incubation
# 5. Reagent; 5 uL; CellTiter Glo reagent
# 6. Time; 20 min; Room Temperature
# 7. Detection; Luminescence; Viewlux plate reader
# Keywords: cell viability, cytotoxicity, Jurkat cell line, luminescence, NTPHTS, NTPHTS_NCGC, NIEHS, EPA, DSSTox, MLSMR, MLSCN, NIH Roadmap, qHTS, NCGC
# Potency is the fitted concentration of half-maximal effect.
row,SMILES,Potency
1,CN(C)CCC(c1ccccc1)c1ccccn1 (stereo unspecified),> 92 µM (inactive)
2,CC1=C(/C=C/C(C)=C/C=C/C(C)=C/C(=O)Nc2ccc(O)cc2)C(C)(C)CCC1,2.16 µM (active)
3,O=c1c(O)c(-c2ccc(O)cc2)oc2cc(O)cc(O)c12,> 92 µM (inactive)
4,CCCNC(=O)NS(=O)(=O)c1ccc(Cl)cc1,> 92 µM (inactive)
5,O=c1c(-c2ccc(O)cc2)coc2cc(O)ccc12,> 92 µM (inactive)
6,CC/C(=C(\c1ccccc1)c1ccc(OCCN(C)C)cc1)c1ccccc1,31.5 µM (active)
7,CCn1cc(C(=O)O)c(=O)c2ccc(C)nc21,> 92 µM (inactive)
8,O=c1[nH]cnc2c1ncn2[C@H]1CC[C@@H](CO)O1,> 92 µM (inactive)
9,CC(=O)c1ccc(S(=O)(=O)NC(=O)NC2CCCCC2)cc1,> 92 µM (inactive)
10,O=C(O)Cc1cccc2ccccc12,> 92 µM (inactive)
11,O=C1NC(=O)C(c2ccccc2)(c2ccccc2)N1,> 92 µM (inactive)
